“And” between values parts separate entries of the source, which are not always exact repeats. Identical values can stand only once. The whole screen tested about 16,000 compounds, of which about 5,800 (36%) were called active. Roughly 23% stayed inconclusive and do not appear here. Calls follow the shape of the dose curve; as a rule, active = well fitted curve in the direction sought with a large enough effect; inconclusive = small, poorly fitted or top-dose-only effect, or effect the other way; inactive = no such curve, though single readings can be large or run the other way. The list shows a part of the results. Some structures have more than one record in an assay (separate samples or runs), and their calls can disagree.
What follows are compounds tested against Cytochrome P450 2C19 (Homo sapiens) (UniProt P33261) (assay: Cytochrome panel assay with activity outcomes). Conditions: recombinant CYP, pro-luciferin dealkylation, luminescence, p450-cyp2c19; series mostly up to 57.1 µM; activity, negative = inhibition: at the top concentration.
Chain of Cytochrome P450 2C19 (Homo sapiens) (P33261 whole entry, looked up): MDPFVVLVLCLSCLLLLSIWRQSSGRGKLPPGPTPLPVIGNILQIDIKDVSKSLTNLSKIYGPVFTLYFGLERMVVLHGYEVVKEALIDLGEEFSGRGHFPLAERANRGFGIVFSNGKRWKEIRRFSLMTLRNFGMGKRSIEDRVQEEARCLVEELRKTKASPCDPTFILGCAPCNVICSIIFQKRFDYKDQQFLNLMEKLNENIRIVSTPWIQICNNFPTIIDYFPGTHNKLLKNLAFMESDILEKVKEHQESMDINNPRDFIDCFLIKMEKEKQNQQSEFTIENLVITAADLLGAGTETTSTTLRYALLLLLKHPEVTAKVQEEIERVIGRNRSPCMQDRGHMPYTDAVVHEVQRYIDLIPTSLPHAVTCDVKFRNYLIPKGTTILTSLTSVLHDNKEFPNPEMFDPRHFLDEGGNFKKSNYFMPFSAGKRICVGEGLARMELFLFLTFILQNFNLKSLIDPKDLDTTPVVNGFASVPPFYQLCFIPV
% is scaled to controls: 0 for no effect and ±100 for the full control effect.

Row | SMILES | activity, negative = inhibition | AC50
1 | Cc1o[nH]c(=O)c1C[C@H](N)C(=O)O | – | inactive and 2.51 µM (active)
2 | CC(=O)OC1=CC2=CC[C@H]3[C@H]4CCC(=O)[C@@]4(C)CC(=O)[C@]3(S)[C@]2(C)CC1 | -14.8% [at 11.4 µM] (inactive) | –
3 | O=c1[nH]cnc2[nH]cc(CN3CCCCC3)c12 | 39.9% [at 11.4 µM] (inactive) | –
4 | O=C(c1ccc(-c2nnc(Nc3ccccc3)c3ccccc23)cc1)N1C[C@H]2C[C@H](C1)c1cccc(=O)n1C2 | – | 8.91 µM (active)
5 | O=c1cc(-c2ccc(O)cc2)oc2c([C@H]3O[C@@H](CO)[C@@H](O)[C@@H](O)[C@@H]3O)c(O)cc(O)c12 | 7.98% [at 25.6 µM] (inactive) | –
6 | CN(C)CCCNc1c2c(nc3ccc(Cl)cc13)CCCC2 | 23.5% [at 11.4 µM] (inactive) | –
7 | CCCN1CCc2cc(O)cc3c2[C@H]1Cc1ccc(O)c(O)c1-3 | -21.6% (inactive) | –
8 | Nc1nc(N)c(Cn2ccnc2)c(=O)[nH]1 | 32.7% [at 11.4 µM] (inactive) | –
9 | COc1ccc2c3c1O[C@@H]1C(=O)CC[C@@]4(O)[C@@H](C2)N(CC2CC2)CC[C@]314 | -21.4% (inactive) | –
10 | C[N+]1([O-])[C@@H]2CC[C@H]1CC(OC(=O)[C@@H](CO)c1ccccc1)C2 (stereo not given in full) | 10% [at 25.6 µM] (inactive) | –
11 | CN1C(=O)COc2c(C(=O)N[C@@H]3CN4CCC3CC4)cc(Cl)cc21 | – | inactive
12 | C(=NC12CN3CN(CN(C3)C1)C2)c1cccs1 | -36.5% (inactive) | –
13 | CC[C@]1([C@H]2O[C@@H]([C@@H]3O[C@](O)(CO)[C@@H](C)C[C@H]3C)C[C@H]2C)CC[C@@H]([C@]2(C)CC[C@@]3(C[C@@H](O)[C@@H](C)[C@@H]([C@H](C)[C@H](OC)[C@H](C)C(=O)O)O3)O2)O1 | -5.36% [at 25.6 µM] (inactive) | –
14 | CC(C)NC(=O)N1CCCC2(CCN(C(=O)Oc3ccccc3)CC2)C1 | -29% (inactive) | –
15 | O=C(Oc1ccccc1)N1CCC2(CCCN(Cc3nccs3)C2)CC1 | 22.6% (inactive) | –
16 | CCCN(CCC)C(=O)Cc1c(-c2ccc(Cl)cc2)nc2c(Cl)cc(Cl)cn12 | 16.9% (inactive) | –
17 | CC(=O)OCC1=C(C(=O)[O-])N2C(=O)[C@@H](NC(=O)CCC[C@@H](N)C(=O)[O-])[C@@H]2SC1.[Zn+2] | -15.5% (inactive) | –
18 | O=C(O)Cc1cnc[nH]1 | 0.662% (inactive) | –
19 | Cn1c(=O)c2[nH]cnc2n(C)c1=O.[CH2-][C@H](Cc1cccc2cc(C(=O)O)c(=O)oc12)OC.[Hg].[OH-] | 27.4% [at 11.4 µM] (inactive) | –
20 | CN1CCN(c2ccc([N+](=O)[O-])c3[nH]o[n+](=O)c23)CC1 | -37.2% [at 11.4 µM] (inactive) | –
21 | C[C@@H](COc1ccccc1)N(CCCl)Cc1ccccc1 | – | 10 µM (active)
22 | COC(=O)[C@H]1C(=O)c2ccccc2O[C@@](C(=O)OC)(c2ccccc2)[C@@H]1c1ccccc1 | -43% [at 11.4 µM] (inactive) | –
23 | Oc1ccc(CCNCc2cc3c(cc2Br)OCO3)cc1 | – | 5.01 µM (active)
24 | CCCCn1c(N)c(C(=O)NCc2cccs2)c2nc3ccccc3nc21 | – | 3.98 µM (active)

Row | SMILES | activity, negative = inhibition | AC50
25 | CC[C@H]1CN2CCc3cc(OC)c(OC)cc3[C@H]2C[C@@H]1C[C@H]1NCCc2c1[nH]c1ccc(O)cc21 | 34.7% [at 11.4 µM] (inactive) | –
26 | CC(=O)N1CCC2(CC1)CC(=O)c1cc(OCC(=O)N3CCN(C)CC3)ccc1O2 | 11.3% (inactive) | –
27 | c1ccc(N2CC[C@@]3(CCCNC3)C2)nc1 | 10.5% (inactive) | –
28 | CN1C[C@H](C(=O)N[C@@]2(C)O[C@@]3(O)[C@H]4CCCN4C(=O)[C@@H](Cc4ccccc4)N3C2=O)C=C2c3cccc4[nH]cc(c34)C[C@@H]21 | 13.1% [at 11.4 µM] (inactive) | –
29 | CCN1C[C@]2(COC(=O)c3ccccc3N3C(=O)C[C@H](C)C3=O)CC[C@H](OC)[C@@]34[C@@H]5C[C@H]6[C@H](OC)[C@H]5[C@](O)(C[C@@H]6OC)[C@@](O)([C@@H](OC)[C@@H]23)[C@@H]14 | 3.08% (inactive) | –
30 | C[C@]1(O)CC[C@H]2[C@@H]3[C@@H](O)CC4=CC(=O)CC[C@@]4(C)[C@H]3CC[C@]21C | 12.3% [at 11.4 µM] (inactive) | –
31 | CC[C@@](O)(C(=O)O)c1cc2n(c(=O)c1CO)Cc1cc3ccccc3nc1-2 | 16.3% [at 11.4 µM] (inactive) | –
32 | C[C@H](CN(C)C)C(C#N)(c1ccccc1)c1ccccc1 | 31.1% [at 11.4 µM] (inactive) | –
33 | Cc1sc(NC(=O)C2C3CCC(O3)C2C(=O)O)c(C(=O)OC(C)C)c1-c1ccc(Cl)cc1 (stereo not given) | – | 14.1 µM (active)
34 | CC(C)c1ccc(C(O)(C(=O)O)c2ccc(C(C)C)cc2)cc1 | 21.5% [at 11.4 µM] (inactive) | –
35 | NC(N)=NCCN=C(N)N | -3.51% [at 11.4 µM] (inactive) | –
36 | Cc1nc2sccc2c(=O)n1-c1ccccc1Cl | – | 2.82 µM (active)
37 | CN1[C@@H]2CC[C@H]1CC(O[C@@H](c1ccccc1)c1ccccc1N)C2 (stereo not given in full) | 19.3% (inactive) | –
38 | Cc1sc2c(c1C)C(c1ccc(C(C)(C)C)cc1)=NCC(=O)N2CC(=O)Nc1nccs1 | – | 6.31 µM (active)
39 | C=Cn1ccnc1P(=S)(c1nccn1C=C)C1CCCCC1 | – | 3.55 µM (active)
40 | COC(=O)[C@@]1(Cc2ccc(F)cc2)[C@H]2c3cc(C(=O)N(C)C)[nH]c3C[C@H]2CN1C(=O)c1ccccc1 | – | 20 µM (active)
41 | O=C(Oc1ccccc1)N1CCC2(CCN(Cc3ccccc3)CC2)CC1 | -9.29% (inactive) | –
42 | CC[N+](CC)(CCCNC1=CC(=O)C(NCCC[N+](CC)(CC)Cc2ccccc2)=CC1=O)Cc1ccccc1 | – | inactive
43 | N[C@H](Cc1ccc(N(CCCl)CCCl)cc1)C(=O)O | 12.3% (inactive) | –
44 | CC(=O)c1ccc2c(c1)N(CCCN(C)C)c1ccccc1S2 | -0.627% [at 25.6 µM] (inactive) | –
45 | c1ccc([C@H]2CNCc3ccccc32)cc1 | -8.22% (inactive) | –
46 | O[C@@H]1[C@@H]2c3cc4c(cc3CN3CCC(=C[C@@H]1O)[C@H]23)OCO4 | 10.7% [at 25.6 µM] (inactive) | –
47 | NCC[C@H](O)C(=O)N[C@H]1C[C@@H](N)[C@@H](O[C@H]2O[C@@H](CN)[C@@H](O)[C@@H](O)[C@@H]2N)[C@@H](O[C@H]2O[C@@H](CO)[C@@H](O)[C@@H]2O)[C@@H]1O | 23.6% [at 25.6 µM] (inactive) | –
48 | N[C@H](CCl)C(=O)O | -7.13% (inactive) | –

Row | SMILES | activity, negative = inhibition | AC50
49 | N[C@@H](CSC1c2ccccc2-c2ccccc21)C(=O)O | -32.5% [at 11.4 µM] (inactive) | –
50 | CN(C)C=C1C(=O)N(C2CCCCC2)C(=O)N(C2CCCCC2)C1=O | – | 20 µM (active)
51 | C=CCn1c(O)c(C(C)=NCCCN2CCOCC2)c(=O)[nH]c1=O | 4.51% (inactive) | –
52 | N#Cc1ccc(CN2CC[C@@]3(CCCN(C(=O)Oc4ccccc4)C3)C2)cc1 | -34.6% (inactive) | –
53 | CN1CCC2(CC1)CCN(C(=O)Oc1ccccc1)CC2 | -2.06% (inactive) | –
54 | O=S(=O)(O)/C(=C\c1ccccc1)c1ccccc1 (tested in a mixture with another compound) | -40.3% [at 11.4 µM] (inactive) | –
55 | NCCSC(c1ccccc1)c1ccccc1 | – | 1.26 µM (active)
56 | C[C@H]1CC[C@@]2(NC1)O[C@@H]1C[C@H]3[C@@H]4CC=C5C[C@@H](O)CC[C@]5(C)[C@@H]4CC[C@]3(C)[C@@H]1[C@@H]2C | -5.7% [at 25.6 µM] (inactive) | –
57 | Fc1ccc(C(OCCN2CCN(C/C=C\c3ccccc3)CC2)c2ccc(F)cc2)cc1 | – | 7.94 µM (active)
58 | CN1CC[C@@]2(CCCN(C(=O)c3ccco3)C2)C1 | 7.21% (inactive) | –
59 | c1ccc(CN2CCC3(CCc4ccccc43)CC2)cc1 | – | 2.51 µM (active)
60 | Cn1c(O)c(C(c2ccccn2)c2c(O)n(C)c(=S)n(C)c2=O)c(=O)n(C)c1=S | -17.6% (inactive) | –
61 | O=C(COc1ccc2ccccc2c1)N1CCN(CC2CC3C=CC2C3)CC1 (stereo not given) | – | 10 µM (active)
62 | CNCCc1cnc[nH]1 | -29.9% (inactive) | –
63 | Cc1cc(C)c(-n2c(O)c(C=NCCN3CCOCC3)c(=O)[nH]c2=O)c(C)c1 | -7% (inactive) | –
64 | N=C(N)c1ccc(-c2ccc(-c3ccc(C(=N)N)cc3)o2)cc1 | 37% [at 11.4 µM] (inactive) | –
65 | NCCCNCCSP(=O)(O)O | -12% (inactive) | –
66 | CCCN1CCO[C@@H]2c3cc(O)ccc3OC[C@H]21 | -29.4% (inactive) | –
67 | CC1=NN(c2ccccc2)C(=O)[C@@H]1N=Nc1ccc([As](=O)(O)O)c(O)c1 | 22.8% [at 11.4 µM] (inactive) | –
68 | c1ccc(CCN2CCOCC2)nc1 | 1.5% [at 11.4 µM] (inactive) | –
69 | C=CCN1CCc2cccc3c2[C@@H]1Cc1ccc(O)c(O)c1-3 | -54% (inactive) | –
70 | O=C(Oc1ccccc1)N1CCC2(CCCN(Cc3ccccc3)C2)CC1 | -12.9% (inactive) | –
71 | COc1ccc(OCC(=O)Nc2ccc(Cl)cc2C(=O)c2ccccc2)cc1 | – | 1 µM (active)
72 | Nc1nnnn1CCO | 28.1% [at 11.4 µM] (inactive) | –

Row | SMILES | activity, negative = inhibition | AC50
73 | Oc1ccc([C@H](O)[C@@H]2CCCCN2)cc1O | 10% [at 11.4 µM] (inactive) | –
74 | CC(=NCc1ccco1)c1c(O)n(-c2ccccc2)c(=O)[nH]c1=O | – | 10 µM (active)
75 | N[C@H](Cc1ccc2oc3cc(=O)c4ccccc4c-3nc2c1)C(=O)O | -35.8% [at 11.4 µM] (inactive) | –
76 | C=CCN1C[C@@H](C)N([C@H](c2ccc(C(=O)N(CC)CC)cc2)c2cccc(OC)c2)C[C@H]1C | -13.5% (inactive) | –
77 | CC(C)Oc1cc(-n2c(=S)[nH]c3ccccc3c2=O)c(Cl)cc1Cl | – | 0.224 µM (active)
78 | C=C(CC1(C(C)NP(=O)(c2ccccc2)c2ccccc2)CC1)c1ccccc1 (stereo not given) | – | 10 µM (active)
79 | CCCCn1c(O)c(C=NCCN2CCCCC2)c(=O)[nH]c1=O | -13.8% (inactive) | –
80 | CO[C@@H]1CC=C2CCN3CCC4=C(CC(=O)OC4)[C@]23C1 | -6.6% (inactive) | –
81 | c1ccc2sc(C3(N4CCCCC4)CCCCC3)cc2c1 | -26.2% (inactive) | –
82 | O=C(O)CC[N+](=O)[O-] | 37.9% (inactive) | –
83 | C[C@@H]1O[C@H]1P(=O)(O)O | 28.4% (inactive) | –
84 | CNCCCc1ccccc1 | -25% (inactive) | –
85 | C[C@@H](C(=O)OC1C[C@H]2CC[C@@H](C1)N2C)c1ccc(Br)cc1 (stereo not given in full) | -8.86% (inactive) | –
86 | O=C(O)CNC(=O)[C@@H](CS)Cc1ccccc1 | -6.8% (inactive) | –
87 | Clc1cnc(Oc2ccc(Oc3ncc(Cl)cc3Cl)cc2)c(Cl)c1 | – | inactive
88 | c1ccc(CN2CCC3(CCNCC3)CC2)cc1 | – | 5.01 µM (active)
89 | CCNC(=O)O/N=C(\C)c1sc(-c2ccccc2)nc1C | – | 11.2 µM (active)
90 | NC(N)=NN=Cc1c(Cl)cccc1Cl | 27.6% [at 25.6 µM] (inactive) | –
91 | N[C@@H](Cn1ccc(=O)n(Cc2ccc(C(=O)O)cc2)c1=O)C(=O)O | -42.7% (inactive) | –
92 | CC12CN3CC(C)(CN(C1)C31CCSCC1)C2=O | -1.25% (inactive) | –
93 | C[N+](C)(C)CCCCCC[N+](C)(C)C | 29.6% (inactive) | –
94 | Cc1c(C(=O)c2ccc3ccccc3c2)c2cccc3c2n1[C@H](CN1CCOCC1)CO3 | 6.16% (inactive) | –
95 | CC(C)C12CN3CC(C(C)C)(CN(C1)C3c1cccnc1)C2=O (stereo not given) | – | 14.1 µM (active)
